This is one part of a sample in which hits are shown more often than they occur.
Shh pathway inh – Sonic Hedgehog pathway inhibition; inhibition, % (concentration not given with the values); 22,000 tested, 2.1% active; AID 2313; Shh-LIGHT2 Gli-luciferase reporter, 30 h;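 active = mean inhibition across valid replicates above about 65%, limit read from the data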;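 note: pathway switched on by Shh-conditioned medium diluted 1 in 25 in low serum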
MITF inhib – MITF inhibition. inhibition, % (no concentration beside the values). 37,000 tested, 0.28% active. TRPM1 promoter luciferase, luminescence, 24 h; in the data active = inhibition above about 85%;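 note: human melanocyte line stably carrying TRPM1 promoter luciferase reporter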
PD-1 reversal – reversal of PD-1 mediated T-cell inhibition; activation, % (test concentration not listed); primary human CD4 T cells, PD-L1 beads, CellTiter-Glo 96 h; AID 2316; 29,000 tested, under 10 active; call rule not given here;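 note: 0% = median vehicle wells and 100% = positive control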
Active calls of the source: *; nt = no result shown.

SMILES	Shh pathway inh	MITF inhib	PD-1 reversal
CC(=O)O[C@H]1CC[C@]2(C=O)[C@H]3CC[C@]4(C)[C@@H](C5=CC(=O)OC5)CC[C@]4(O)[C@@H]3CC[C@]2(O)C1	3.9	44.5	-23.4
C/C=C(\C)C(=O)OC1C(C)=C2C(C1OC(=O)CCCCCCC)C(C)(OC(C)=O)CC(OC(=O)CCC)C1(O)C2OC(=O)C1(C)O (stereo unspecified)	101.4*	51.0	-13.9
CCCC(C)n1[nH]c(=O)c2c1NC(=O)CSC2c1cccc([N+](=O)[O-])c1 (stereo unspecified)	nt	6.7	3.1
CCN1C[C@]2(COC)CC[C@H](O)[C@]34C1[C@H](C[C@H]23)[C@@]1(O)C[C@H](OC)[C@H]2C[C@@H]4[C@@H]1[C@H]2OC(C)=O	-47.2	-1.0	nt
O=c1c2ccccc2nc(CSc2ccccn2)n1-c1cccc(C(F)(F)F)c1	nt	3.9	0.5
